This excerpt belongs to a sample that is enriched for hits.
TbPYK inhibitor: blocks Trypanosoma brucei pyruvate kinase | TbPYK enzyme, Kinase-Glo Plus ATP luminescence, 45 min | Potency, µM (highest dose often 76.8 µM), without a hit: at the top dose activity, negative = inhibition, usual class: inhibitors | 0.12% of 410,000 active; also: potency is read from the fitted curve at half-maximal effect; % is scaled to controls: 0 for no effect and ±100 for the full control effect; nearly all actives have a fitted effect of over 50% in size
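Glycolytic pyruvate kinase of T. brucei was incubated with substrate, test compound and 130 uM ADP for 45 minutes at room temperature. Luminescent Kinase-Glo Plus signal was measured after 10 minutes.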
Sm TGR block: inhibitors of Schistosoma mansoni thioredoxin glutathione reductase. Q962Y6. purified TGR, DTNB reduction, TNB absorbance 405 nm. 3% of 360,000 active. Potency, µM (highest dose often 114 µM), without a hit: at the highest dose activity change, negative = inhibition, most hits filed as inhibitors; also: potency is read from the fitted curve at half-maximal effect; % is scaled to controls: 0 for no effect and ±100 for the full control effect; nearly all actives have a fitted effect of over 60% in size
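First, TGR (20 nM dispensed) and NADPH were mixed with compound. Second, a 15 min room-temperature incubation followed. Third, further NADPH and then DTNB were added to start the reaction. Finally, TNB absorbance was monitored kinetically.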
LmPK inh: blocks Leishmania mexicana pyruvate kinase activity; Q27686; 0.37% of 290,000 active; AID 1721; purified LmPK, Kinase-Glo ATP luminescence, 1 h; Potency, µM (top dose mostly 57.5 µM), inactives show top-dose activity change, negative = inhibition, hits mostly inhibitors; also: potency is read from the fitted curve at half-maximal effect; % is scaled to controls: 0 for no effect and ±100 for the full control effect
Target sequence (Q27686 whole entry, looked up): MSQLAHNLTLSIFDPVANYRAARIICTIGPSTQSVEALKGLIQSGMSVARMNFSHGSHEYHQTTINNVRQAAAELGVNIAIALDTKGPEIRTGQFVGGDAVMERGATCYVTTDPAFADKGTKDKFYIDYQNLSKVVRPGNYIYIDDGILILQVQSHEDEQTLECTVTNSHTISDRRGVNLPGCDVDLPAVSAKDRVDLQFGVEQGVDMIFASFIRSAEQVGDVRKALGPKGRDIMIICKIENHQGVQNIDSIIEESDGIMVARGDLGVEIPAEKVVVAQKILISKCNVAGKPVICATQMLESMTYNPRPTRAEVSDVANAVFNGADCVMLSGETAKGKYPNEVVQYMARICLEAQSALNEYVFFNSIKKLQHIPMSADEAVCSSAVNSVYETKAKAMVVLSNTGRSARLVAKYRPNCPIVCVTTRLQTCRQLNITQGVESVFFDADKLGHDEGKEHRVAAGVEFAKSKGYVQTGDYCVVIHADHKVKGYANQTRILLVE
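Purified LmPK (0.1 nM) with 0.5 mM PEP and 0.1 mM ADP in imidazole buffer pH 7.2 with MgCl2/KCl, 1 h at room temperature. ATP formed was read by luciferase luminescence and normalized to no-enzyme and uninhibited controls.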
Shiga toxin inh: Shiga toxin inhibition; inhibition, % at 38.7 µM; AID 2315; Vero cells, Shiga toxin protein synthesis inhibition reporter; 9.2% of 290,000 active; in the data active = inhibition mostly above about 28%, no sharp cut-off; inactive = mostly below about 43%; also: 0% is about no effect
CHX counter: affects cycloheximide protein synthesis inhibition readout, counter-screen | max response, % | cell reporter, cycloheximide protein synthesis inhibition counterscreen | AID 2314 | 12% of 300,000 active; in the data active = max response mostly above about 13%, no sharp cut-off; inactive = mostly below about 14%; also: read at 38.3 µM for the half of the compounds with a filed dose; 0% is about no effect
Giardia FBPA inh: inhibitors of Giardia lamblia fructose-1,6-bisphosphate aldolase. purified Giardia FBPA. Potency, µM (top dose mostly 59.6 µM), without a hit: at the top dose activity, negative = inhibition, hits mostly inhibitors. 0.71% of 290,000 active; also: potency is read from the fitted curve at half-maximal effect; % is scaled to controls: 0 for no effect and ±100 for the full control effect; nearly all actives have a fitted effect of over 55% in size
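Giardia FBPA (40 nM reagent) was preincubated 10 min at RT with compound (up to 57.5 uM final), then substrate plus GAPDH/TPI/NAD/arsenate coupling system with diaphorase/resazurin was added; resorufin fluorescence (525/598 nm) was read after 20 min.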
The depositor's hits bear a star; ? = inconclusive; / = no result shown; ! = not active in a repeat. Unless noted, calls follow the shape of the dose curve; as a rule, active = well fitted curve in the direction sought with a large enough effect; inconclusive = small, poorly fitted or top-dose-only effect, or another doubt; inactive = no such curve, though single readings can be large; an effect the other way counts as inactive or inconclusive.

SMILES | TbPYK inhibitor | Sm TGR block | LmPK inh | Shiga toxin inh | CHX counter | Giardia FBPA inh
CCSc1nnc2n1C(C)(C)Cc1ccccc1-2 | -0.7% | 0.4% | -9.0% | 4.3 | 7.2 | -5.7%
Cc1ccc(OCC(=O)N(Cc2ccccc2)C(C)(C)C)c([N+](=O)[O-])n1 | -1.3% | -8.4% | 5.6% | -8.3 | -3.0 | -1.1%
O=C(O)CC/C(=N\Nc1ccccc1[N+](=O)[O-])c1cccs1 | -8.3% | 3.3% | -5.7% | 58.2* | 47.2* | 8.5%
c1ccc(Cc2noc(CN3CCCN(C4Cc5ccccc5C4)CC3)n2)cc1 | 8.6% | 25.1µM* | 0.0% | 6.3 | 0.9 | -8.2%
CCOC(=O)c1ccc(NC(=O)c2c(NCc3cccs3)sc3c2CCCCC3)cc1 | ? | 14.1µM* | / | / | / | /
CCOc1cc(Br)c(COc2ccc(C)nc2[N+](=O)[O-])cc1OCC | 0.1% | 2.2% | -0.9% | -1.2 | -3.5 | 0.8%
Cn1c(SCC(=O)c2ccc(F)cc2)nnc1-c1ccccc1Br | 3.8% | -6.6% | / | / | / | /
COc1ccccc1-c1cc(C(F)(F)F)nc(S(=O)(=O)CCCC(=O)N2CCOCC2)n1 | 0.2% | 31.6µM* | 3.2% | -24.1 | -4.3 | 6.8%
CC1(C2CCC3C4CCC5CC6(CCC5(C)C4C(=O)CC32C)OCCO6)OCCO1 (configuration not stated) | 6.7% | / | / | / | / | /
O=c1[nH]c(=O)n(Cc2ccccc2)c(O)c1C=Nc1ccc(CN2CCOCC2)cc1 | -1.3% | 35.5µM* | 2.0% | -5.4 | -2.8 | -4.3%
C[C@]12CC[C@@H]3c4ccc(O)cc4CC[C@H]3[C@@H]1CC[C@@H]2OC(=O)CCC(=O)O | 0.7% | 44.7µM* | 8.4% | -11.3 | -3.0 | 11.6%
O=C(Nc1ccc(S(=O)(=O)Nc2ncccn2)cc1)c1ccccc1NS(=O)(=O)c1ccc(F)cc1 | 0.1% | / | 5.9% | -5.3 | -2.4 | 25.7%
N/C(=N\OC(=O)c1cc(Br)ccc1Cl)c1cccnc1 | 3.9% | 0.6% | -0.7% | 23.0 | 8.8 | -0.2%
COc1cccc(C(=O)Nc2ccc(NC(=O)C3CCCCC3C(=O)O)cc2)c1 (configuration not stated) | 2.7% | -6.6% | -6.3% | 21.5 | 38.8* | /
CC1(C)CC(=O)C2=C(C1)c1c(ccc3ccccc13)NC2c1ccco1 (configuration not stated) | 3.1% | 44.7µM* | 10.5% | 33.0 | 15.9 | -8.2%
Cc1c(C(=O)NCc2ccccc2CN2CCCC2)oc2ccc(F)cc12 | -5.9% | -5.5% | / | / | / | /
CC(=O)C(=Nc1ccccc1Cl)NNc1ccc(Cl)cc1 | -4.3% | 39.8µM* | 4.6% | 0.9 | -0.3 | -4.1%
COc1ccc(/C=C(\C#N)C(=O)Nc2ccccn2)cc1 | -8.5% | ? | -6.1% | 84.3 | 21.5* | -6.8%
Cc1ccccc1-n1c([C@@H]2C[C@H]2c2ccccc2)n[nH]c1=S | ? | 3.5% | 11.2µM* | -8.7 | -2.3 | 3.1%
O=C(COc1ccc(Cl)cc1Cl)Nc1ccc(C(=O)Nc2ccccc2C(=O)O)cc1 | 6.8% | 1.3% | 0.6% | 45.2 | 34.9* | 5.1%
CCC1Sc2ccc(S(=O)(=O)CCC(=O)Nc3ccccc3Cl)cc2NC1=O (configuration not stated) | 2.5% | -18.5% | -4.9% | 10.7 | 12.7 | -1.4%
Nc1ncccc1OCc1ccc(Br)cc1 | 2.1% | -6.6% | -16.0% | 77.0* | 71.5* | ?
COc1ccc(C(N)CCc2ccco2)cc1 (configuration not stated) | -2.5% | -16.6% | 3.9% | 17.8 | 4.1 | -18.7%
O=c1cc(-c2ccccc2)[nH]n1-c1ccccc1 | -3.1% | / | / | / | / | /
Cc1cccc(N(Cc2cc(=O)[nH]c3ccccc23)C(=O)CCl)c1 | 2.5% | ? | -14.2% | -3.4 | -3.1 | 0.3%
SMILES | TbPYK inhibitor | Sm TGR block | LmPK inh | Shiga toxin inh | CHX counter | Giardia FBPA inh
CCOC(=O)[C@H]1[C@H]2COc3ccc(OC)cc3[C@@H]2N2C(=O)CN(Cc3ccc(OC)cc3)C(=O)[C@@]12C | 0.1% | 50.1µM* | / | / | / | /
O=C(Nc1ccc2c(c1)nc1n2CCN(Cc2ccccc2)C1)NC1CCCCC1 | 0.1% | ? | 9.7% | -5.1 | -6.3 | ?
COC(=O)c1sc2nc(N)c(C#N)cc2c1N | -4.9% | 2.0% | 0.5% | 73.0* | 29.6* | -20.8%
O=C(CSc1ccnc(=O)[nH]1)NCc1ccc(F)cc1 | 0.5% | ? | / | / | / | /
COC(=O)c1cscc1S(=O)(=O)Cc1ccccc1 | 0.3% | 10µM* | 4.9% | / | -1.4 | -11.7%
CSC1=N/C(=C/c2cccnc2)C(=O)N1Cc1ccc(Cl)cc1 | -0.6% | ? | -3.7% | -11.9 | 43.7* | 0.6%
CCOC(=O)C1(Cc2ccccc2C)CCCN(S(=O)(=O)CC)C1 (configuration not stated) | -2.8% | -8.3% | -0.9% | -7.5 | -1.7 | -9.8%
Cc1c(C#N)c(O)n(CCO)c(=O)c1N=Nc1ccc(S(N)(=O)=O)cc1 | -13.4% | -3.6% | -1.6% | -4.2 | 1.6 | ?
Cc1ccccc1CN1CCCN(CC(=O)Nc2ccc(F)cc2)S1(=O)=O | -11.3% | 3.3% | / | / | / | /
CC(=O)Nc1ccc(NC(=O)c2nc(S(=O)(=O)Cc3ccccc3)ncc2Cl)cc1 | -12.0% | 5.01µM* | -9.4% | 93.5* | 36.6* | /
CC(C)(C)n1nnnc1C(c1ccccc1)N1CCc2ccccc2C1 (configuration not stated) | -13.0% | 35.5µM* | -3.2% | -7.6 | -0.9 | -20.0%
Cc1ccc(NC(=O)/C=C/c2ccco2)cc1F | -3.4% | 14.1µM* | / | / | / | /
COc1cccc(NC(=O)CNC(=O)c2ccc(OC)c(OC)c2)c1 | -2.4% | / | 2.1% | 15.8 | -0.6 | 0.7%
COC(=O)c1sc(-c2ccc(Cl)cc2)cc1NC(=O)COCC(=O)O | 3.7% | 5.7% | 0.8% | 1.2 | -1.9 | 4.8%
C/C(=N/NC(=O)CNC(=O)c1cccs1)c1ccco1 | -2.3% | -2.6% | 1.1% | 50.7* | -2.9 | 1.0%
CC1(C)N=C(N)N=C(N)N1c1cccc(C#N)c1 | -5.4% | / | / | / | / | /
CN1CCC(=O)N(CCSc2ccc(Br)cc2)CC1 | 4.3% | -22.3% | -2.5% | 49.7*! | 20.8*! | 1.8%
Cc1ccc(C2=NNC3(CCOC(C)(C)C3)S2)cc1 (configuration not stated) | -17.7% | / | -0.4% | 54.1* | 36.9* | -10.1%
COc1cc2ccccc2cc1C(=O)Nc1cc(-c2nc3ccccc3o2)ccc1C | 0.5% | 0.8% | / | / | / | /
CN(C)c1cccc(C(=O)Nc2nc3ccc(S(=O)(=O)N4CCCC4)cc3s2)c1 | -17.8% | -0.2% | / | / | / | /
COc1ccc2oc(-c3ccc(C)c(NC(=O)c4ccc(N5CCOCC5)c([N+](=O)[O-])c4)c3)nc2c1 | -1.9% | 44.0% | 6.7% | 134.0* | 58.9* | 0.9%

Screening data as filed in PubChem BioAssay.
